Bioassay records as filed in PubChem.
Only some compounds are listed: those with a hit (about 1.7% of all), similar ones and a draw of the others.
RecA intein inh = Mtb RecA intein splicing inhibition. P9WHJ3. cell-free RecA intein splicing, fluorescence. inhibition, % (test concentration not listed). actives 0.75% (n = 290,000); in the data active means inhibition above about 30%; inconclusive means no clear call, values can overlap the other calls;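 further: 0% = vehicle wells and 100% = reference inhibitor control wells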
Target sequence (P9WHJ3 whole entry, looked up): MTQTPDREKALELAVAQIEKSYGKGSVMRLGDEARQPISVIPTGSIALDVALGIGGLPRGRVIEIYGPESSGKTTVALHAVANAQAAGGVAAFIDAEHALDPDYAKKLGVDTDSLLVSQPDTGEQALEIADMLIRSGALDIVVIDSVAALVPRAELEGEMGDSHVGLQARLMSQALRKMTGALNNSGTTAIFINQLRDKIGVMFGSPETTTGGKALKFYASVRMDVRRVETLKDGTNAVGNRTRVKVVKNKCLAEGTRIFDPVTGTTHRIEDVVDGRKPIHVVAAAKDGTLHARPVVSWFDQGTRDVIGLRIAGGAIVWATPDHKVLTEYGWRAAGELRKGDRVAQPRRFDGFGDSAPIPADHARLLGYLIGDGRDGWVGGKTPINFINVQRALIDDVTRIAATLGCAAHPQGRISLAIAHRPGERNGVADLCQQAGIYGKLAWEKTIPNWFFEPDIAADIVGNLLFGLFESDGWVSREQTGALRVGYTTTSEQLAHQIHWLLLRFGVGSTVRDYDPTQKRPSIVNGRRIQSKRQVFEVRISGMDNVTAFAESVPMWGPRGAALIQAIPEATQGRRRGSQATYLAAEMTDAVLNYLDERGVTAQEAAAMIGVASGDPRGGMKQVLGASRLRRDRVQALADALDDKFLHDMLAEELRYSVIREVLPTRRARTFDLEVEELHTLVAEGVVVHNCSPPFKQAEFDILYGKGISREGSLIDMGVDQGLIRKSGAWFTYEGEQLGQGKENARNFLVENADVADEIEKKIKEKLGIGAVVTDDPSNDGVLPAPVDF
Mtb betalactam = beta-lactam sensitization of Mtb H37Rv; inhibition, % at 25 µM; actives 0.27% (n = 330,000); AID 434955; M. tuberculosis H37Rv growth with meropenem, percent inhibition; call rule not given here;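 further: growth measured after seven days incubation then overnight dye step; 0% = bacteria only wells and 100% = bacteria with antibiotic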
Mtb hypoxia inh = reduces hypoxia-regulated biosensor signal in M. tuberculosis; M. tuberculosis hypoxia-regulated fluorescent reporter, fluorescence; fluorescence inhibition, % (no concentration beside the values); actives 0.1% (n = 300,000); in the data active means fluorescence inhibition mostly above about 23%, no sharp cut-off; inactive means mostly below about 17%
PfHsp40 rescue = restores yeast growth despite PfHsp40 toxicity. S. cerevisiae expressing PfHsp40, growth rescue, ATP luminescence. actives 0.68% (n = 340,000). growth rescue, % at 12.5 µM; in the data active means growth rescue above about 28%, passing the limit was not always enough; inconclusive means no clear call, values can overlap the other calls;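 further: yeast W303a lacking pdr1 and pdr3 grown in galactose medium; growth measured after three days at 30 °C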
CCHFV vOTU inh = blocks the CCHF virus ovarian tumor domain protease | actives 0.55% (n = 370,000) | CCHFV vOTU protease, Pep-AMC fluorescence | inhibition, % at 11.5 µM | AID 651958; in the data active means inhibition above about 30%; further: 0% = vehicle wells with enzyme and 100% = no enzyme wells
Numbers without * were called inactive; ? = inconclusive; nt = no result given.

SMILES	RecA intein inh	Mtb betalactam	Mtb hypoxia inh	PfHsp40 rescue	CCHFV vOTU inh
CC(=O)N1CCN(c2ccc(OC[C@H]3CO[C@](Cn4ccnc4)(c4ccc(Cl)cc4Cl)O3)cc2)CC1	6.5	96.3	nt	102.0*	-2.6
N#Cc1nc(-c2ccccc2F)oc1NCCc1ccccc1	-0.7	66.5	nt	4.5	-43.8
CCc1ccc(C(C)NC(=S)NC2CCCCC2)cc1 (stereo unspecified)	4.6	1.1	-5.8	82.7*	nt
CC(C)N(Cc1ccccc1)C(=O)CN1c2cccc3cccc(c23)S1(=O)=O	nt	-12.1	6.3	69.6*	-0.2
Cc1nc(-c2ccccn2)nc(N(C)c2ccccc2)c1Cl	-0.9	85.0	3.2	179.8*	0.9
Cc1nnc(NN=Cc2ccccc2F)n1N	nt	nt	8.9	nt	nt
CC(C)c1[nH]nc2c1C(C(C)C)C(C#N)=C(N)O2 (stereo unspecified)	5.6	0.3	3.7	-1.2	-15.7
CC(C)n1cnc2c(NCc3ccccc3)cc(Cc3ccc(F)cc3)cc21	nt	98.8	nt	115.4*	24.2
Cc1nnc(NN=Cc2ccccc2C(F)(F)F)n1N	nt	nt	7.2	nt	nt
COc1ccc(/C=N/Nc2cc(C)nc(-n3nc(C)cc3C)n2)c(OC)c1	0.5	98.4	nt	178.0*	7.0
COc1cccc(C(=O)NN=Cc2ccc(OC)c(COc3ccccc3C(N)=O)c2)c1	nt	nt	8.6	nt	nt
CCN1/C(=C/c2ccc3cc(C)ccc3[n+]2CC)Sc2cc(C)c(C)cc21	nt	nt	39.9*	10.8	16.6
O=C(OCc1ccccc1)c1cn(-c2ccccc2)nc1-c1ccncc1	3.6	-0.6	11.9	104.0*	-3.0
O=C(COc1ccc(Cl)cc1)NCC(=O)NN=Cc1cccs1	nt	nt	4.6	nt	nt
O=c1c2cc(Cl)ccc2nc(-c2ccccc2Cl)n1O	0.2	3.1	12.4	11.9	7.0
Cn1cnnc1Sc1ccc(/C=C(\CCC(=O)O)c2nc3ccccc3s2)cc1[N+](=O)[O-]	1.3	-4.1	nt	0.7	11.0
Nc1c(C(=O)NN=Cc2ccc(Cl)cc2)cnn1-c1ccccc1	nt	nt	-2.9	nt	nt
CC(CCC(=O)O)C1CCC2C3C(O)CC4CC(O)CC[C@]4(C)C3CC(O)[C@]12C (stereo partly specified)	nt	nt	2.9	nt	nt
O=C(NC(=S)Nc1ccccc1Br)C1CC1	2.5	-5.3	2.3	0.2	11.7
C=C(C)Cc1c(C)c(C#N)c2[nH]c3ccccc3n2c1=O	-0.9	99.2	-7.8	131.2*	-80.9
O=C(c1ccc(N2CCN(C(=O)c3ccccc3Br)CC2)cc1)c1cccc(F)c1	13.2	6.3	3.7	34.4*	14.0
O=C1CCN(Cc2cccnc2)CCN1C(CO)Cc1ccccc1 (stereo unspecified)	nt	nt	2.7	nt	nt
Cc1cc(C(=O)c2ccc(Cl)cc2)c(NC(=O)CCl)s1	33.5*	96.5	17.9	-2.3	16.0
O=c1[nH]c(-c2ccccc2)nn1-c1ccc(Br)cc1Br	nt	-5.8	-0.6	35.4*	-7.6
CCOC1OC(C(=O)N2CCOCC2)=CC(C(C)(C)C)C1CCCO (stereo unspecified)	nt	nt	20.3	nt	nt
SMILES	RecA intein inh	Mtb betalactam	Mtb hypoxia inh	PfHsp40 rescue	CCHFV vOTU inh
CC1CN=C(Nc2ccccc2)N1CCCC1CCCC1 (stereo unspecified)	nt	nt	6.7	nt	nt
CC1(O)C[C@]2(C)N(O)C3CCCCC3N2O1 (stereo partly specified)	nt	nt	6.9	nt	nt
O=C(NN=Cc1ccc(N2CCOCC2)o1)c1cccc(C(F)(F)F)c1	nt	nt	8.0	nt	nt
O=C(Nc1ccc2nc(-c3ccco3)c(-c3ccco3)nc2c1)N1CCN(c2ccccn2)CC1	-61.3	2.6	0.7	0.6	30.0*
COc1ccc(C=NNC(=O)c2cc[n+]([O-])cc2)cc1O	nt	nt	-6.2	nt	nt
CCc1ccc(NC(=O)CSc2ccccn2)cc1	0.5	95.2	-0.2	61.6*	10.3
CCCC(C)Sc1nc2c([nH]1)c(=S)n(C)c(=O)n2C (stereo unspecified)	nt	nt	nt	37.7*	0.1
O=C(NC(C(=O)NN=Cc1cccc2ccccc12)c1n[nH]c(=O)c2ccccc12)c1ccccc1 (stereo unspecified)	nt	nt	-2.0	nt	nt
O=C(NCc1ccncc1)C(=O)NN=Cc1ccccc1OCc1ccccc1	nt	nt	8.2	nt	nt
O=C(CNC(=O)c1ccccc1Cl)N/N=C/c1ccc2c(c1)OCO2	-5.4	-1.0	nt	-0.4	-6.9
Cc1ccc(NC(=O)CSc2ccc(-c3ccccn3)nn2)c(C)c1	-0.6	-2.7	9.9	104.7*	0.2
CCCCN(C(=O)CSc1nnc(-c2ccccc2)o1)c1c(N)n(CCC)c(=O)[nH]c1=O	nt	5.1	29.5*	-0.9	7.4
Cc1ccc(-c2nc3ccc(Cl)cc3c(=O)n2O)cc1	-2.6	74.9	11.6	355.0*	-2.5
O=C1N[C@@H](Cc2ccccc2)C(=O)N2CCCC12 (stereo partly specified)	nt	nt	2.6	-0.5	13.2
O=C(N/N=C/c1ccc[nH]1)c1sc2ccccc2c1Cl	3.0	95.8	nt	498.0*	-2.2
Cc1ccc(O)c(C=Nc2cc(C)ccc2O)c1	-4.3	-8.2	11.7	-1.3	nt
OC(c1ccccc1)(c1ccccc1)C1CCN(CCCOc2ccc(C(F)(F)F)cc2)CC1	nt	nt	nt	nt	24.0
COc1ccc(NC(=O)Cn2nnc(-c3ccccc3NC(=O)c3cccs3)n2)cc1	-0.3	-10.0	12.8	64.7*	1.3
O=C(Nc1nncs1)c1ccc(S(=O)(=O)c2ccccc2)cc1	-2.0	-2.4	3.2	173.1*	7.0
CCCCCCCCN1C(=O)[C@H](CC(=O)NCc2cccs2)C[C@@]2(C(=O)OC)CC(C)(C)CC=C12	nt	nt	nt	nt	22.4
O=c1nccc(NN=Cc2ccccc2O)[nH]1	nt	nt	5.1	nt	nt
Cc1cc(O)c(C=O)c2c1C(=O)Oc1c(CO)c(O)c3c(c1O2)C(O)OC3=O (stereo unspecified)	nt	-6.7	nt	160.7*	nt
CCc1nnc(NC(=O)c2ccc(S(=O)(=O)N(CC)Cc3ccccc3)cc2)o1	1.2	87.3	-2.3	172.2*	7.4
CSc1ccc(C2=CC(=O)CC(c3ccc(Cl)cc3)C2)cc1 (stereo unspecified)	nt	nt	12.2	nt	nt
CC(=N/O)/C(=N\O)c1ccc(C)o1	nt	-2.0	nt	242.2*	17.3
CC1=CC2(O)OCCN(CCO)C2=CC1=O (stereo unspecified)	65.7*	-1.2	5.5	0.2	2.1
CCn1c2ccc(C)cc2c2nc3cc(C(=O)O)ccc3nc21	-0.9	-1.3	10.2	311.9*	-3.9
Br/C(C=NNc1nc(N2CCOCC2)nc(N2CCOCC2)n1)=C\c1ccccc1	nt	nt	-12.2	nt	nt
N#Cc1ncc(-c2ccc3c(c2)OCCOCCOCCOCCOCCO3)nc1C#N	44.1*	100.0	10.9	-1.3	-15.6
